# In PubChem BioAssay AID1159580 (chemical genetic matrix, 2015):
# Out of some 5,500 compounds screened, about 2,000 (36%) were called active. About 18% were inconclusive and are not listed. The list shows a part of the results. A number with no mark means an inactive call. No stated cut-off is given here; in the data, active means normalized growth mostly below about 0.91 (no sharp cut-off); inconclusive means no clear call, values can overlap the other calls; inactive means mostly above about 0.92.
# Assay: chemical genetic growth profiling, strain panel (AID 1159580);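 further: tested at 20 µM; growth read once vehicle control cultures reached saturation at 30 °C; 1 = growth at the plate median or of vehicle wells; lower values mean less growth of the strain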
# Conditions: growth OD
compound,measurement,setting,value
COc1ccc2oc3ccccc3c(=O)c2c1,normalized growth,"S. cerevisiae deletion strains, locus YJL187C, strain SWE1, active compounds read low",0.834 (active)
same,normalized growth,"S. cerevisiae deletion strains, locus YJR043C, strain POL32, active compounds read low",0.932
same,normalized growth,"S. cerevisiae deletion strains, locus YJR075W, strain HOC1, active compounds read low",0.885
same,normalized growth,"S. cerevisiae deletion strains, locus YKL009W, strain mrt4, active compounds read low",0.886
same,normalized growth,"S. cerevisiae deletion strains, locus YKL068W, active compounds read low",0.949
same,normalized growth,"S. cerevisiae deletion strains, locus YKL085W, strain MDH1 (second series), active compounds read low",0.914 (active)
same,normalized growth,"S. cerevisiae deletion strains, locus YKL085W, strain MDH1, active compounds read low",0.914 (active)
same,normalized growth,"S. cerevisiae deletion strains, locus YKL160W, strain elf1, active compounds read low",0.823 (active)
same,normalized growth,"S. cerevisiae deletion strains, locus YKL190W, strain CNB1, active compounds read low",0.922
same,normalized growth,"S. cerevisiae deletion strains, locus YKR001C, strain vps1, active compounds read low",0.526 (active)
same,normalized growth,"S. cerevisiae deletion strains, locus YKR026C, strain gcn3, active compounds read low",0.927
same,normalized growth,"S. cerevisiae deletion strains, locus YKR091W, strain srl3, active compounds read low",0.945
same,normalized growth,"S. cerevisiae deletion strains, locus YLL001W, strain dnm1, active compounds read low",0.875 (active)
same,normalized growth,"S. cerevisiae deletion strains, locus YLL026W, active compounds read low",0.879 (active)
same,normalized growth,"S. cerevisiae deletion strains, locus YLL041C, strain sdh2, active compounds read low",0.937
same,normalized growth,"S. cerevisiae deletion strains, locus YLR027C, strain aat2, active compounds read low",0.855 (active)
same,normalized growth,"S. cerevisiae deletion strains, locus YLR039C, strain RIC1, active compounds read low",0.486 (active)
same,normalized growth,"S. cerevisiae deletion strains, locus YLR058C, strain SHM2, active compounds read low",0.861 (active)
same,normalized growth,"S. cerevisiae deletion strains, locus YLR102C, strain apc9, active compounds read low",0.907 (active)
same,normalized growth,"S. cerevisiae deletion strains, locus YLR221C, strain rsa3, active compounds read low",0.821 (active)
same,normalized growth,"S. cerevisiae deletion strains, locus YLR258W, strain gsy2, active compounds read low",0.871 (active)
same,normalized growth,"S. cerevisiae deletion strains, locus YLR262C, strain YPT6 (second series), active compounds read low",0.597 (active)
same,normalized growth,"S. cerevisiae deletion strains, locus YLR262C, strain YPT6, active compounds read low",0.577 (active)
same,normalized growth,"S. cerevisiae deletion strains, locus YLR268W, strain sec22, active compounds read low",0.84 (active)
same,normalized growth,"S. cerevisiae deletion strains, locus YLR320W, strain mms22, active compounds read low",0.464 (active)
same,normalized growth,"S. cerevisiae deletion strains, locus YLR330W, strain CHS5, active compounds read low",0.854 (active)
same,normalized growth,"S. cerevisiae deletion strains, locus YLR342W, strain FKS1 (second series), active compounds read low",0.945
same,normalized growth,"S. cerevisiae deletion strains, locus YLR342W, strain FKS1, active compounds read low",0.952
same,normalized growth,"S. cerevisiae deletion strains, locus YLR357W, strain rsc2, active compounds read low",1.09
same,normalized growth,"S. cerevisiae deletion strains, locus YLR370C, strain arc18, active compounds read low",0.946
same,normalized growth,"S. cerevisiae deletion strains, locus YLR371W, strain rom2, active compounds read low",0.7 (active)
same,normalized growth,"S. cerevisiae deletion strains, locus YLR384C, strain iki3, active compounds read low",0.912 (active)
same,normalized growth,"S. cerevisiae deletion strains, locus YLR418C, strain cdc73, active compounds read low",0.659 (active)
same,normalized growth,"S. cerevisiae deletion strains, locus YML016C, strain PPZ1, active compounds read low",0.881 (active)
same,normalized growth,"S. cerevisiae deletion strains, locus YML032C, strain rad52, active compounds read low",0.755 (active)
same,normalized growth,"S. cerevisiae deletion strains, locus YML120C, strain ndi1, active compounds read low",0.742 (active)
same,normalized growth,"S. cerevisiae deletion strains, locus YML124C, strain tub3, active compounds read low",0.902 (active)
same,normalized growth,"S. cerevisiae deletion strains, locus YMR058W, strain fet3, active compounds read low",0.86 (active)
same,normalized growth,"S. cerevisiae deletion strains, locus YMR078C, strain ctf18, active compounds read low",0.852 (active)
same,normalized growth,"S. cerevisiae deletion strains, locus YMR125W, strain sto1, active compounds read low",0.713 (active)
same,normalized growth,"S. cerevisiae deletion strains, locus YMR129W, active compounds read low",0.95
same,normalized growth,"S. cerevisiae deletion strains, locus YMR205C, strain PFK2, active compounds read low",0.78 (active)
same,normalized growth,"S. cerevisiae deletion strains, locus YMR223W, strain ubp8, active compounds read low",0.84 (active)
same,normalized growth,"S. cerevisiae deletion strains, locus YMR231W, strain pep5, active compounds read low",0.915 (active)
same,normalized growth,"S. cerevisiae deletion strains, locus YMR307W, strain GAS1, active compounds read low",0.845
same,normalized growth,"S. cerevisiae deletion strains, locus YNL067W, strain RPL9B, active compounds read low",0.874
same,normalized growth,"S. cerevisiae deletion strains, locus YNL071W, strain lat1, active compounds read low",0.421 (active)
same,normalized growth,"S. cerevisiae deletion strains, locus YNL128W, strain TEP1, active compounds read low",0.815 (active)
same,normalized growth,"S. cerevisiae deletion strains, locus YNL209W, strain ssb2, active compounds read low",0.934
same,normalized growth,"S. cerevisiae deletion strains, locus YNL233W, strain BNI4, active compounds read low",0.81 (active)
same,normalized growth,"S. cerevisiae deletion strains, locus YNL248C, strain rpa49, active compounds read low",0.397 (active)
same,normalized growth,"S. cerevisiae deletion strains, locus YNL250W, strain rad50, active compounds read low",0.866 (active)
same,normalized growth,"S. cerevisiae deletion strains, locus YNL271C, strain bni1, active compounds read low",0.874 (active)
same,normalized growth,"S. cerevisiae deletion strains, locus YNL298W, strain CLA4, active compounds read low",0.869 (active)
same,normalized growth,"S. cerevisiae deletion strains, locus YNL307C, strain MCK1, active compounds read low",0.569 (active)
same,normalized growth,"S. cerevisiae deletion strains, locus YNL322C, strain KRE1 (second series), active compounds read low",0.992
same,normalized growth,"S. cerevisiae deletion strains, locus YNR049C, strain mso1, active compounds read low",0.947
same,normalized growth,"S. cerevisiae deletion strains, locus YNR052C, strain pop2, active compounds read low",0.874 (active)
same,normalized growth,"S. cerevisiae deletion strains, locus YOL012C, strain htz1",0.651
same,normalized growth,"S. cerevisiae deletion strains, locus YOL147C, strain pex11, active compounds read low",0.906 (active)
same,normalized growth,"S. cerevisiae deletion strains, locus YOR001W, strain rrp6, active compounds read low",0.825 (active)
same,normalized growth,"S. cerevisiae deletion strains, locus YOR061W, strain CKA2, active compounds read low",0.886 (active)
same,normalized growth,"S. cerevisiae deletion strains, locus YOR069W, strain VPS5, active compounds read low",0.918 (active)
same,normalized growth,"S. cerevisiae deletion strains, locus YOR070C, strain gyp1, active compounds read low",0.859 (active)
same,normalized growth,"S. cerevisiae deletion strains, locus YOR080W, strain dia2, active compounds read low",0.959
same,normalized growth,"S. cerevisiae deletion strains, locus YOR083W, strain WHI5, active compounds read low",0.789 (active)
same,normalized growth,"S. cerevisiae deletion strains, locus YOR106W, strain vam3, active compounds read low",0.817 (active)
same,normalized growth,"S. cerevisiae deletion strains, locus YOR136W, strain idh2, active compounds read low",0.922
same,normalized growth,"S. cerevisiae deletion strains, locus YOR144C, strain elg1, active compounds read low",0.904 (active)
same,normalized growth,"S. cerevisiae deletion strains, locus YOR184W, strain ser1, active compounds read low",0.771 (active)
same,normalized growth,"S. cerevisiae deletion strains, locus YOR265W, strain rbl2, active compounds read low",0.932
same,normalized growth,"S. cerevisiae deletion strains, locus YOR270C, strain vph1, active compounds read low",0.528 (active)
same,normalized growth,"S. cerevisiae deletion strains, locus YOR290C, strain snf2, active compounds read low",0.686 (active)
same,normalized growth,"S. cerevisiae deletion strains, locus YOR316C, strain cot1, active compounds read low",0.903 (active)
same,normalized growth,"S. cerevisiae deletion strains, locus YPL051W, strain arl3, active compounds read low",0.772 (active)
same,normalized growth,"S. cerevisiae deletion strains, locus YPL078C, strain atp4, active compounds read low",0.773 (active)
same,normalized growth,"S. cerevisiae deletion strains, locus YPL106C, strain sse1, active compounds read low",0.78 (active)
same,normalized growth,"S. cerevisiae deletion strains, locus YPL240C, strain hsp82, active compounds read low",0.931
same,normalized growth,"S. cerevisiae deletion strains, locus YPL241C, strain CIN2, active compounds read low",0.917 (active)
same,normalized growth,"S. cerevisiae deletion strains, locus YPR119W, strain clb2, active compounds read low",0.907 (active)
same,normalized growth,"S. cerevisiae deletion strains, locus YPR141C, strain kar3, active compounds read low",0.882 (active)
same,normalized growth,"S. cerevisiae deletion strains, locus YPR163C, strain tif3, active compounds read low",0.756 (active)
same,normalized growth,"S. cerevisiae deletion strains, locus YPR167C, strain met16, active compounds read low",0.925
same,normalized growth,"S. cerevisiae deletion strains, strain wtn01, active compounds read low",0.87 (active)
same,normalized growth,"S. cerevisiae strains, strain wild type, active compounds read low",0.874 (active)
